The source of these data is ChEMBL document CHEMBL4513216, “Probing the Open Global Health Chemical Diversity Library for Multistage-Active Starting Points for Next-Generation Antimalarials” (ACS Infect Dis, 2020).

The structures appear in SMILES notation. The whole screen tested about 69,000 compounds, of which about 8,600 (12%) showed an effect of 50% or more. The sample as a whole holds a higher share of strong results than the screen did.

In the assay the test system is Plasmodium berghei. As to the kind of experiment: Screen against P. berghei liver stage (PbLuc), transformed with Luciferase, at 10uM. It is filed as functional, HepG2. As to conditions: tested at 10 uM.
On to `CN(Cc1nnn(CC2CCC2)n1)C(=O)c1ccccc1`, for which the INHIBITION was -19.1%.

As for `Cc1nc(CO[C@H]2CN(C(=O)c3cnoc3C)[C@@H]3COC[C@H]23)cs1`, the INHIBITION is 24.9%.

Take `Cc1cccc(C(=O)N2CCC3(CCN(c4cnn(C)c4)C3=O)C2)n1` (stereo unspecified): the INHIBITION amounted to 24.9%.

As for `Cc1cc(C(=O)N2CC[C@@]3(C[C@@H](NS(C)(=O)=O)CCO3)C2)no1`, the INHIBITION is 69.5%.

Consider `NC(=O)CSc1ccccc1NC(=O)C1CCCCC1`, for which the INHIBITION is listed as 21.1%.

`CCOC[C@]12COC[C@H]1CN(Cc1ccc(F)c(F)c1)C2`: the INHIBITION is 10.4%.

For `Cn1cc2ncn(CCC3CCN(Cc4ccccc4)C3)c(=O)c2n1` (stereo unspecified), the INHIBITION was 42.1%.

Take `c1csc(N2CCN(c3ncnc4sccc34)CC2)n1`: the INHIBITION amounted to 38.5%.

As to `CCc1nc(C2CCCN2Cc2nc(C(C)(C)C)no2)no1` (stereo unspecified), the INHIBITION is 71.2%.

In the case of `CS(=O)(=O)NCCNc1ncnc2cccc(F)c12`, the INHIBITION is given as 24.9%.

`COCCCN(C)c1cc(C(F)(F)F)nc(-c2cccnc2)n1`: the INHIBITION came out at 59.4%.

With `CCc1noc(C(C)Sc2nnc(C3CC3)n2CC(N)=O)n1` (stereo unspecified), the INHIBITION amounted to 29%.

With `COCCNC(=O)CCc1c(C)nn(-c2nc(C)c(C)c(=O)[nH]2)c1C`, the INHIBITION was -8.69%.

Consider `CC(C)CN(c1cn[nH]c1)S(=O)(=O)c1cccc(C#N)c1`, for which the INHIBITION amounted to 10.8%.

In the case of `c1csc(CN2CCC3(CC2)COCCN3CC2CC2)n1`, the INHIBITION came out at 50.7%.

With `CC(C)(C)NC(=O)CN1CCCNCC1`, the INHIBITION worked out at 74.9%.

Regarding `Cc1ccc(C)c2c(C)c(C(=O)NCCCn3ccnn3)[nH]c12`, the INHIBITION is 47.2%.

For `Cc1c(C(=O)N2CCSCC2)sc2nc(C(F)(F)F)ccc12`, the INHIBITION is 14.9%.

As to `CCNC(=O)c1nnn(Cc2ccccc2)c1OC`, the INHIBITION was -19%.

As to `O=S(=O)(c1cn[nH]c1)N1CCC(O)(CN2CCOCC2)C1` (stereo unspecified), the INHIBITION is recorded as 38.5%.

For `Cc1ccc(C(=O)N2CC[C@@H](N(C)C)[C@@H]2Cc2cnn(C)c2)cn1`, the INHIBITION worked out at 15.9%.

On to `CCCN(C1CCc2ccccc2C1)S(C)(=O)=O` (stereo unspecified), for which the INHIBITION is given as 2.97%.

In the case of `CC(C)(C)c1ccc(C2(C(=O)NCCS(C)(=O)=O)CC2)cc1`, the INHIBITION was determined as 62.3%.

Turning to `CC(=O)N[C@@H]1Cc2ccccc2[C@H]1Nc1nnc(C2CC2)o1`, the INHIBITION is on record as 52.6%.

Take `CCc1nnc(Sc2nn3cc(C)nc3s2)n1C`: the INHIBITION was -9.8%.

With `NC(=O)N1CC2(CCNCC2)c2cc(Cl)ccc21`, the INHIBITION is recorded as 19.1%.

For the compound `CN(C)C(=O)CCNC(=O)Nc1cccc(Cl)c1-n1cccn1`, the INHIBITION was found to be -10.3%.

For the compound `Cc1c(NC(C)C(C)C)cccc1C(=O)NCc1cnn(C)c1` (stereo unspecified), the INHIBITION came out at 29.3%.

As for `COc1cc(CN2CC[C@@H](N3CCCCCC3)[C@H](O)C2)cc(Cl)c1OC`, the INHIBITION is listed as 1.56%.

With `Cc1cnn(C2CCCN(C(=O)c3cc(-c4ccccc4C)n[nH]3)C2)c1` (stereo unspecified), the INHIBITION is listed as 32%.

For the compound `Cc1ccc(C(=O)N2CCN(Cc3cccs3)CC2)c(=O)[nH]1`, the INHIBITION is on record as 3.865%.

For the compound `CCc1nc(CN2CCCC2c2c(C)nn(C)c2OC)no1` (stereo unspecified), the INHIBITION is recorded as 33.8%.

For the compound `O=C(O)Cn1nc(C2CC2)c2c(-c3ccco3)ccnc21`, the INHIBITION amounted to 22%.

`Cc1nnc(CN2CCC(c3nc4cc(Cl)ccc4o3)CC2)n1C`: the INHIBITION is recorded as -0.275%.

Turning to `Cc1cccc(CN2CCCC3(Cc4ccccc4CNC3=O)C2)n1` (stereo unspecified), the INHIBITION is recorded as 9.32%.

For the compound `Cc1cc(F)ccc1-n1cc(O)c(C(=O)NCC[S+](C)[O-])n1` (stereo unspecified), the INHIBITION is recorded as 36.2%.

For `CCN(CC)C(=O)Cn1ccc2cc(NC(=O)NC3CC3)ccc21`, the INHIBITION was found to be -22.91%.

`Cc1cccc(-c2nccnc2C2CCN(C)CC2)c1C`: the INHIBITION turned out to be 54.5%.

`Cc1ccc(S(=O)(=O)NCCc2nnc[nH]2)c2cccnc12`: the INHIBITION worked out at 33.7%.

For the compound `Cc1cccc(CN2C(=O)C[C@H]3[C@@H]2CCN3CC2CC2)n1`, the INHIBITION is -14.3%.

`c1cncc(C2=NOC3(CCN(Cc4c[nH]c5ccccc45)CC3)C2)c1`: the INHIBITION was determined as 44.1%.

With `CC(Oc1ccc(F)cc1F)C(=O)N1CCC2(CCCO2)CC1` (stereo unspecified), the INHIBITION is listed as 14.9%.

Regarding `CC(O)(CNC(=O)c1c(F)cccc1Cl)c1ccco1` (stereo unspecified), the INHIBITION came out at 55.6%.

`CCCn1c(C)c(CC(=O)NCC(N)=O)c2c1CC(C)(C)CC2=O`: the INHIBITION is listed as -13.3%.

With `Cc1cnn(CCNCc2nnc(-c3ccc(F)cc3)o2)c1`, the INHIBITION worked out at -35.7%.

Take `Cc1cc(C(=O)N2CCN(C)CC2)nn1CC(=O)NCc1ccccn1`: the INHIBITION amounted to 1.95%.

As to `Cc1ccc(NC2CCN(C(=O)c3cncnc3C)CC2)nn1`, the INHIBITION is -17.22%.

Consider `Cc1ccnc(CNC(=O)C2CC(=O)N(CCN(C)C)C2)c1` (stereo unspecified), for which the INHIBITION was 8.41%.

Consider `O=C(NCC1CCC(c2nnc(-c3cccnc3)o2)CC1)C1CC1` (stereo unspecified), for which the INHIBITION is on record as 50.8%.

On to `CC(=O)N1CCCN(C(=O)C(C)n2cncn2)CC1` (stereo unspecified), for which the INHIBITION is given as 10%.

`N#Cc1cccnc1NCc1cccnc1N1CCCCC1`: the INHIBITION was 51.7%.

With `Cc1ncsc1CNc1cccc(OCCN2CCCC2)c1`, the INHIBITION was 48.5%.

With `Cc1ccc(C(=O)N2CCCC(c3[nH]ncc3S(C)(=O)=O)C2)s1` (stereo unspecified), the INHIBITION is on record as 33.7%.

In the case of `O=C(NCc1ccccc1OCC1CC1)C1CCOC1` (stereo unspecified), the INHIBITION is 56.5%.

For the compound `COc1ccccc1CN(C)Cc1ccnc(C2CCCO2)n1` (stereo unspecified), the INHIBITION is 14.755%.

As for `Cc1cc(C)n(CC2CCCN2C(=O)Cc2c(C)nn(C)c2C)n1` (stereo unspecified), the INHIBITION is reported as -43.5%.

In the case of `CCn1ccnc1CN1CCN(C(C)C(=O)NCC(F)(F)F)CC1` (stereo unspecified), the INHIBITION was 19.7%.

`CN(C)C(=O)N1CCN(CCCc2ccccc2)[C@H]2CS(=O)(=O)C[C@H]21`: the INHIBITION amounted to -11.5%.

Turning to `CCOc1ccccc1-n1c(C2CC2)n[nH]c1=O`, the INHIBITION is given as -8.25%.

On to `O=C(NC[C@]1(O)CN(Cc2ncccc2F)C[C@H]1O)c1cc[nH]n1`, for which the INHIBITION is recorded as 40.4%.

For the compound `CCC(=O)N1CCCC(c2ncc3c(n2)CCN(C)C3)C1` (stereo unspecified), the INHIBITION is on record as 10%.

In the case of `CSCCc1nc(-c2ccc3c(c2)OCO3)n(C)n1`, the INHIBITION is reported as 25.9%.

As to `CC(=O)NCc1ccc(C(=O)NC2CCc3nc(C)cn3C2)o1` (stereo unspecified), the INHIBITION was determined as 17.945%.

As to `CC(=O)N1CC2(CCN(C(=O)C3CC3)CC2)c2cc(C)ccc21`, the INHIBITION came to 84.5%.

Turning to `Cc1nc(CN2CCN(C(=O)c3sccc3C3CC3)CC2)oc1C`, the INHIBITION is given as 1.75%.

For the compound `CCCc1nnc(NCCCn2nc(C)c(Cl)c2C)o1`, the INHIBITION is reported as 16.1%.
